Experimental data reported in PubChem BioAssay AID1347420 (Sanford-Burnham Center for Chemical Genomics, 2020).
Screen size: about 1,300 compounds; about 980 (75%) were called active. Another 4% or so got no clear call; they are omitted. The list shows a part of the results. A number with no mark means an inactive call.

What follows are compounds tested against Sulfhydryl oxidase 1 (Homo sapiens) (UniProt O00391) (assay: QSOX1 enzyme inhibitors, primary screen, biochemical, HyperBlu H2O2 luminescence, HTS (AID 1347420; note: values above 100% were filed as inconclusive)). Details: recombinant QSOX1, HyperBlu H2O2 luminescence; at 12.5 µM; hits give high values; active = any value above zero.
Sulfhydryl oxidase 1 (Homo sapiens), sequence (O00391 whole entry, looked up): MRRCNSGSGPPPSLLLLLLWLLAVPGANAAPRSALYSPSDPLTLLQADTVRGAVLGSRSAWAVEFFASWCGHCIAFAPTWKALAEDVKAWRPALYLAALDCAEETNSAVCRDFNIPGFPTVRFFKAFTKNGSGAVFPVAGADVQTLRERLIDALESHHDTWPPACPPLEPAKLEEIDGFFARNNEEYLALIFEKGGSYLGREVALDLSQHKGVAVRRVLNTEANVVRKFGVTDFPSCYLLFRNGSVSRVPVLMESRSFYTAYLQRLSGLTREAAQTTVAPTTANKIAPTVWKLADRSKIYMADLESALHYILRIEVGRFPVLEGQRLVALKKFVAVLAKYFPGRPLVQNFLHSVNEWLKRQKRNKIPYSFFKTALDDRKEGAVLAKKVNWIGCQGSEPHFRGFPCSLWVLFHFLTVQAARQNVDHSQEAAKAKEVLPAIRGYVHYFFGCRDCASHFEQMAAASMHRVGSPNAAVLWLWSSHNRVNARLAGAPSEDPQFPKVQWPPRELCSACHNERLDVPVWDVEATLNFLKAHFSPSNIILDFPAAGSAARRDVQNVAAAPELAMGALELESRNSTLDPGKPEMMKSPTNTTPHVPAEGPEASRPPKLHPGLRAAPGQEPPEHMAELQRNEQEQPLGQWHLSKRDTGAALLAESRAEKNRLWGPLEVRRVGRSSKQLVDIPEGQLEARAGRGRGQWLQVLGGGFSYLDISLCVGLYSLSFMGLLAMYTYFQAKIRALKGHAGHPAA
For Nc1ccc(CCNc2ncnc3c2ncn3C2OC(CO)C(O)C2O)cc1 (centres undefined), the inhibition was 36.3% (active). With CN[C@H](CC(=O)O)C(=O)O the inhibition was 15.9% (active). For CC(C)(C)c1ccc(C(=O)CCCN2CCC(OC(c3ccccc3)c3ccccc3)CC2)cc1, the inhibition was 8.3% (active). For CN1C2CCCC1CC(NC(=O)c1nn(C)c3ccccc13)C2 (centres undefined), the inhibition was 8.4% (active). With COc1ccc(NC(=O)/C=C/c2ccc(Cl)cc2)cc1 the inhibition was 18% (active). For NC/C=C/C(=O)O, the inhibition was 1.4% (active). With OC(CN1CCN(c2cccc(Cl)c2)CC1)C(c1ccccc1)c1ccccc1 (centres undefined) the inhibition was 17.3% (active). CC(=O)O[C@]1(C(C)=O)CC[C@H]2[C@@H]3C=C(Cl)C4=CC(=O)[C@@H]5C[C@@H]5[C@]4(C)[C@H]3CC[C@@]21C showed an inhibition of -5.1%. With Cc1ccccc1C(OCCN(C)C)c1ccccc1 (centres undefined) the inhibition was 2.5% (active). In the case of CS(=O)(=O)Nc1ccc([N+](=O)[O-])cc1Oc1ccccc1, the inhibition is reported as 97.4% (active). For Nc1nc2ccc(Cl)cc2c2nc(-c3ccco3)nn12, the inhibition was 27.7% (active). COc1ccc(/C=C/C(=O)Nc2ccccc2C(=O)O)cc1OC was tested, and the inhibition was 4.9% (active). For C=CC[C@H](N)C(=O)O, the inhibition was 5.3% (active). In the case of Clc1ccc(Cn2c(CN3CCCC3)nc3ccccc32)cc1, the inhibition is reported as -2.3%. For Nc1ncnc2c1nc(Sc1ccc(Cl)cc1)n2C1OC2COP(=O)(O)O[C@@H]2[C@@H]1O (some centres undefined), the inhibition was 7.4% (active). With O=C(O)COCCN1CCN(C(c2ccccc2)c2ccc(Cl)cc2)CC1 (centres undefined) the inhibition was 6.6% (active). CC(C)COC(=O)OCN1C(=O)CN(CCN2CC(=O)N(COC(=O)OCC(C)C)C(=O)C2)CC1=O was tested, and the inhibition was 12.5% (active). O=C(NCCN1CCOCC1)c1ccc(Cl)cc1 was tested, and the inhibition was 5.4% (active). With CCCCOC(=O)NS(=O)(=O)c1sc(CC(C)C)cc1-c1ccc(Cn2c(CC)nc3c(C)cc(C)nc32)cc1 the inhibition was 15.1% (active). With O=c1cc(N2CCOCC2)oc2c(-c3ccccc3)cccc12 the inhibition was 4.6% (active). For NCCCCC(=O)O, the inhibition was 19.4% (active). In the case of Nc1ncnc2nc(-c3ccc(N4CCOCC4)nc3)cc(-c3cccc(Br)c3)c12, the inhibition is reported as -3%. In the case of CN1CCC2(CCN3CCc4c(oc5ccccc45)C3C2)N(C)C1=O (centres undefined), the inhibition is reported as 4.5% (active). N#C/C(=C\c1ccc(O)c(O)c1)C(=O)c1ccc(O)c(O)c1 was tested, and the inhibition was 81.2% (active). With C=C/C(C)=C/[C@@]1(C)SC(=O)C(C)=C1O the inhibition was 13.4% (active). In the case of C=C[C@H]1CN2CC[C@@H]1C[C@@H]2[C@H](O)c1ccnc2ccc(OC)cc12, the inhibition is reported as 4.7% (active). Compound Oc1ccc(/C=C/c2ccc(/C=C/c3ccc(O)cc3)c(Br)c2)cc1 has an inhibition of -1.9%. In the case of COc1ccccc1N1CCN(CCN2C(=O)CC3(CCCC3)CC2=O)CC1, the inhibition is reported as 61.3% (active). Cn1cc(C2=C(c3ccc(Cl)cc3Cl)C(=O)NC2=O)c2ccccc21 was tested, and the inhibition was 25.7% (active). With CN1C(=O)CC[C@H]1c1cccnc1 the inhibition was 3.9% (active). With C[C@H]1O[C@@H](n2cc(F)c(=O)[nH]c2=O)[C@H](O)[C@@H]1O the inhibition was 20% (active). In the case of CN1C(C(=O)Nc2ccccn2)=C(O)c2ccccc2S1(=O)=O, the inhibition is reported as 35.6% (active). In the case of Nc1ncnc2c1nc(Br)n2C1OC2COP(=O)(O)O[C@@H]2C1O (some centres undefined), the inhibition is reported as 4.7% (active). With CCN(CC)CCNC(=O)c1cc(S(C)(=O)=O)ccc1OC the inhibition was 0.6% (active). With Nc1nc2c(ncn2COCCO)c(=O)[nH]1 the inhibition was 19.3% (active). With CCCC(CCC)C(=O)O the inhibition was 40.8% (active). With c1ccc(C(NCCNC(c2ccccc2)c2ccccc2)c2ccccc2)cc1 the inhibition was 7.6% (active). In the case of Cn1c(=O)c2[nH]c(C3CCCC3)nc2n(C)c1=O, the inhibition is reported as 7.5% (active). O=S(=O)(c1cccc2c(I)cccc12)N1CCCNCC1 was tested, and the inhibition was 6% (active). In the case of COc1ccccc1N1CCN(CC(O)COc2cccc3ccccc23)CC1 (centres undefined), the inhibition is reported as 11.9% (active). For O=C(Nc1ccc([N+](=O)[O-])cc1Cl)c1cc(Cl)ccc1O, the inhibition was 11.3% (active). With O=C(O)CCc1ccc(NCc2cccc(Oc3ccccc3)c2)cc1 the inhibition was 41.7% (active). COCCOC(=O)C1=C(C)NC(C)=C(C(=O)OC/C=C/c2ccccc2)C1c1cccc([N+](=O)[O-])c1 (centres undefined) was tested, and the inhibition was 32.1% (active). With CC1=C(CC(=O)O)c2cc(F)ccc2/C1=C\c1ccc(S(C)=O)cc1 (centres undefined) the inhibition was 14.1% (active). c1cnc(N2CCN(Cc3ccc4c(c3)OCO4)CC2)nc1 gave an inhibition of -5.6%. In the case of CC(C)ON([C@@H](C(=O)NO)C(C)C)S(=O)(=O)c1ccc(-c2ccccc2)cc1, the inhibition is reported as 8.1% (active). With CNCCC(Oc1ccccc1C)c1ccccc1 (centres undefined) the inhibition was 0.9% (active). In the case of Cn1ncc(S(=O)(=O)Cc2ccccc2)c(Br)c1=O, the inhibition is reported as 11.5% (active). For NC(=O)c1ncn([C@@H]2O[C@H](CO)[C@@H](O)[C@H]2O)c1O, the inhibition was 9.1% (active). In the case of CCn1cc(C(=O)O)c(=O)c2cc(F)c(N3CCNC(C)C3)c(F)c21 (centres undefined), the inhibition is reported as 12.8% (active). For CC[C@H]1CN2CCc3cc(OC)c(OC)cc3[C@@H]2C[C@@H]1C[C@H]1NCCc2cc(OC)c(OC)cc21, the inhibition was 13% (active). With Nc1ccc(S(=O)(=O)Nc2ccnn2-c2ccccc2)cc1 the inhibition was 27.9% (active). For O=C(O)C1=CC(=C(c2ccc(O)c(C(=O)O)c2)c2ccc(O)c(C(=O)O)c2)C=CC1=O, the inhibition was 42.3% (active). O=c1[nH]c2ccccc2c2ccccc12 was tested, and the inhibition was 10.9% (active). C=CCc1ccccc1OCC(O)CNC(C)C (centres undefined) was tested, and the inhibition was 1.7% (active). CCCCCN(CCCCC)C(=O)C(CCC(=O)O)NC(=O)c1ccc(Cl)c(Cl)c1 (centres undefined) was tested, and the inhibition was 13.5% (active). In the case of CN1CCN2c3ccccc3Cc3ccccc3C2C1 (centres undefined), the inhibition is reported as 9.7% (active). For CCCN(CC1CC1)c1nc(C)nc(Nc2c(Cl)cc(Cl)cc2Cl)c1Cl, the inhibition was 3.7% (active). In the case of CNCC(O)c1ccc(O)c(O)c1 (centres undefined), the inhibition is reported as 39.2% (active). CN(C)CCC=C1c2ccccc2C=Cc2ccccc21 gave an inhibition of -6.8%. N[C@H](C(=O)O)c1cc(O)cc(O)c1 was tested, and the inhibition was 5.6% (active). For CCN(CC)CCOCCOC(=O)C1(c2ccccc2)CCCC1, the inhibition was -2.7%. In the case of CNCCc1cnc(CCC(c2ccccc2)c2ccccc2)[nH]1, the inhibition is reported as 14.6% (active). In the case of CCN(CC)CC#CCOC(=O)C(O)(c1ccccc1)C1CCCCC1 (centres undefined), the inhibition is reported as 8.3% (active). In the case of CCN(CC)c1ncnc2c1ncn2[C@@H]1O[C@H](COP(=O)(O)OP(=O)(O)C(Br)(Br)P(=O)(O)O)[C@@H](O)[C@H]1O, the inhibition is reported as -3%. In the case of Cc1cc(Cn2cnc3c2C[C@@H](C(=O)O)N(C(=O)C(c2ccccc2)c2ccccc2)C3)ccc1N, the inhibition is reported as 29.8% (active). In the case of CC(CCc1ccccc1)NCC(O)c1ccc(O)c(C(N)=O)c1 (centres undefined), the inhibition is reported as 12.9% (active). In the case of CC1COc2c(N3CCN(C)CC3)c(F)cc3c(=O)c(C(=O)O)cn1c23 (centres undefined), the inhibition is reported as 5.3% (active). Compound C=C1C[C@@]23CC[C@H]4[C@@](C)(CCC[C@@]4(C)C(=O)OC4OC(CO)C(O)C(O)C4O)[C@@H]2CCC1(OC1OC(CO)C(O)C(O)C1OC1OC(CO)C(O)C(O)C1O)C3 (some centres undefined) has an inhibition of -13.9%. With COc1cc2c(CCNC(C)=O)c[nH]c2cc1Cl the inhibition was 14.3% (active). In the case of Cc1cccc(/C=C/c2ccccc2)n1, the inhibition is reported as 3.6% (active). O=c1[nH]cc(F)c(=O)[nH]1 was tested, and the inhibition was 13.9% (active). In the case of OCc1ccc(-c2nn(Cc3ccccc3)c3ccccc23)o1, the inhibition is reported as 0.6% (active). In the case of CC(C)NNC(=O)c1ccncc1, the inhibition is reported as 0.1% (active). For OC[C@H]1O[C@@H](n2cnc3c(NC4CCCC4)ncnc32)C(O)[C@H]1O (some centres undefined), the inhibition was 4% (active). With CN=C(NC#N)NCCSCc1nc[nH]c1C the inhibition was 13.2% (active). With CN(C)CCCN1c2ccccc2CCc2ccc(Cl)cc21 the inhibition was -0.4%. For COc1cc(Cc2cnc(N)nc2N)cc(OC)c1OC, the inhibition was -13.7%. In the case of CC(C)(C)NCC(O)COc1nsnc1N1CCOCC1 (centres undefined), the inhibition is reported as 3.8% (active). With CN1CCCC1CCOC(C)(c1ccccc1)c1ccc(Cl)cc1 (centres undefined) the inhibition was 7.6% (active). With COCCc1ccc(OCC(O)CNC(C)C)cc1 (centres undefined) the inhibition was -17.5%. For O=C(CCNNC(=O)c1ccncc1)NCc1ccccc1, the inhibition was 0.1% (active). With Nn1nnc2ccccc21 the inhibition was 21.7% (active). With N=c1ccn2c(n1)OC1C(O)[C@@H](CO)O[C@H]12 (some centres undefined) the inhibition was 6.1% (active). NCCS(=O)(=O)O was tested, and the inhibition was 9.8% (active). O=C(O)C1CCCN(CCC=C(c2ccccc2)c2ccccc2)C1 (centres undefined) was tested, and the inhibition was 3.5% (active). With COc1nc(C)nc(Cl)c1NC1=NCCN1 the inhibition was 12.9% (active). NC1CONC1=O (centres undefined) was tested, and the inhibition was 2.4% (active). For C[C@]12CCC(=O)C=C1CC[C@@H]1[C@@H]2CC[C@@]2(C)[C@H]1CC[C@]2(O)C(=O)CO, the inhibition was -11%. CCN(CC)CCCC(C)Nc1c2ccc(Cl)cc2nc2ccc(OC)cc12 (centres undefined) gave an inhibition of -13%. CCN1CCc2nc(N)oc2CC1 was tested, and the inhibition was 48.7% (active). CCN(CC)CCOC(=O)C1(C2CCCCC2)CCCCC1 was tested, and the inhibition was 28.2% (active). COc1cc2nc(N3CCCN(C)CC3)nc(NC3CCN(Cc4ccccc4)CC3)c2cc1OC was tested, and the inhibition was 5.4% (active). CCCCC[C@H](CC(=O)NO)C(=O)N[C@H](C(=O)N1CCC[C@H]1CO)C(C)C was tested, and the inhibition was -27.8%. In the case of Cn1ccc2cc3c(cc21)CCN3C(=O)Nc1cccnc1, the inhibition is reported as -4.6%. With NCC(O)C1CCCCCCC1 (centres undefined) the inhibition was 18.4% (active). CCOC(=O)C(C)(C)Oc1ccc(Cl)cc1 was tested, and the inhibition was -1.7%. With COC(=O)C(N)Cc1ccc(Cl)cc1 (centres undefined) the inhibition was -8.3%. Work on Cn1cc(C(=O)OCC2CCN(CCNS(C)(=O)=O)CC2)c2ccccc21 yielded an inhibition of -1%. For C[C@]12CC[C@@H]3c4ccc(O)cc4CC[C@H]3[C@@H]1CC[C@@H]2O, the inhibition was 24.6% (active). In the case of CN1CCC(=C2c3ccccc3CC(=O)c3sccc32)CC1, the inhibition is reported as 6.3% (active). In the case of N[C@@H](CS(=O)O)C(=O)O, the inhibition is reported as 16% (active). O=C(O)c1ccccc1Nc1cccc(OCc2ccc3ccccc3n2)c1 was tested, and the inhibition was 70.1% (active). In the case of COc1cccc(OC)c1OCCNCC1COc2ccccc2O1 (centres undefined), the inhibition is reported as 23.5% (active). With CC(=O)NCCc1c[nH]c2ccc(O)cc12 the inhibition was 92.2% (active). With Cn1c(=O)c2[nH]c(-c3ccccc3)nc2n(C)c1=O the inhibition was 14.7% (active). For O=C(O)c1cc2cc(Cc3cccnc3)ccc2o1, the inhibition was 12.1% (active). With NC(=O)N1c2ccccc2C=Cc2ccccc21 the inhibition was 12.3% (active). In the case of CC(C)NCC(O)COc1ccc(CCOCC2CC2)cc1 (centres undefined), the inhibition is reported as 11.4% (active).
